Laboratory results taken from a collection of fitness landscapes (doi:10.1016/j.celrep.2020.107928).
Over roughly 81,000 sequences, “one-hybrid fitness for binding NBS DNA” has its median near -0.1; the highest 2% begin near 0.36. For the sample, the highest values were picked, then their nearest neighbours and some sequences at random.

B1: Caulobacter ParB omega fusion; a variant is named by its letters at X, in order, B8GW30 (parent)
chain: MESVVVGEPGMSEGRRGLGRGLSALLGEVDAAPAQAPGEQLGGSREAPIEILQRNPDQPRRTFREEDLEDLSNSIREKGVLQPILVRPSPDTAGEYQIVAGERAWRAAQRAGLKTVPIMVRELDDLAVLEIGIIENVQRADLNVLEEALSYKVLMEKFERTQENIAQTIGKSXSHVANXMRLLXLPDEVQSYLVSGELTAXHARAIAAAADPVALAKQIIEGGLSVRETEALARKAPNLSAGKSKGGRPPRVKDTDTQALESDLSSVLGLDVSIDHRGSTGTLTITYATLEQLDDLCNRLTRGI

Variants of: B1
Assay: one-hybrid fitness for binding NBS DNA (the Noc-binding site; scaled: cognate 1, non-cognate 0); higher = stronger binding
Conditions: with NBS DNA site
Outline: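 On M9-minus-histidine containing 0.1 mM IPTG and 5 mM 3-AT, E. coli USO cells with a HIS3 reporter, site 19 bp from the promoter, grew 48 hours at 37°C to select Caulobacter ParB libraries randomised at four specificity codons. Plasmids from before and after were Illumina-sequenced, with three replicate libraries pooled and variants under 10 reads left out. Fitness is the log change in variant-to-wild-type read ratio, rescaled against cognate and non-cognate.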

Variant	one-hybrid fitness for binding NBS DNA
QFSY	≤ 0.2
LCCW	≤ 0.2
SFAL	≤ 0.2
PWTQ	≤ 0.2
SYNN	≤ 0.2
PQEL	≤ 0.2
MDPA	≤ 0.2
QCMN	≤ 0.2
FPNL	≤ 0.2
PFHL	≤ 0.2
LLMP	≤ 0.2
FGTY	≤ 0.2
RTKN	0.3
RTKS	0.622
RTKP	≤ 0.2
ANHS	≤ 0.2
KTYT	≤ 0.2
KTFT	≤ 0.2
KTDT	≤ 0.2
KTRT	0.44
KTVT	≤ 0.2
KTKT	0.396
HMYT	≤ 0.2
SGID	≤ 0.2
QDWR	≤ 0.2

Variant	one-hybrid fitness for binding NBS DNA
DLYM	≤ 0.2
MQVF	≤ 0.2
PLIS	≤ 0.2
QPKY	≤ 0.2
QHVY	≤ 0.2
QIKY	0.364
QHQY	≤ 0.2
QIKP	≤ 0.2
QGKY	≤ 0.2
QSVY	≤ 0.2
QCKY	0.59
QHKY	0.529
QCVY	≤ 0.2
QSKY	0.517
QIKD	≤ 0.2
GTNT	≤ 0.2
RTRV	0.288
PYEG	≤ 0.2
AMAG	≤ 0.2
PRCC	≤ 0.2
MKRL	≤ 0.2
GLHC	≤ 0.2
WTLT	≤ 0.2
YTVE	≤ 0.2
QMVY	≤ 0.2

Variant	one-hybrid fitness for binding NBS DNA
QMKY	0.516
QKKY	0.498
QAVY	≤ 0.2
QMPY	≤ 0.2
QKNY	0.26
QANY	≤ 0.2
QTVY	≤ 0.2
QKVY	≤ 0.2
QAKY	0.531
QTKY	0.658
QTIY	≤ 0.2
VVSE	≤ 0.2
LAWC	≤ 0.2
RNCT	≤ 0.2
SKAC	≤ 0.2
MVPR	≤ 0.2
EELK	≤ 0.2
TSEY	≤ 0.2
HMMA	≤ 0.2
CPSC	≤ 0.2
TSCN	≤ 0.2
GRQR	≤ 0.2
QLHY	≤ 0.2
QLVY	≤ 0.2
QLKY	0.46

Variant	one-hybrid fitness for binding NBS DNA
KCDL	≤ 0.2
SRHH	≤ 0.2
QQNA	0.421
QQHA	0.384
QQAA	0.347
QQLA	0.294
QQIA	≤ 0.2
QQVA	0.271
QQSA	0.37
QQDA	0.25
QQKA	0.628
QQQA	0.357
QQPA	≤ 0.2
PRNE	≤ 0.2
MSCY	≤ 0.2
IKIS	≤ 0.2
QDWF	≤ 0.2
TRTG	≤ 0.2
QQRA	0.606
QQWA	0.212
QQYA	0.303
QQCA	0.291
QQGA	0.388
QQFA	0.201
RKVR	0.478

Variant	one-hybrid fitness for binding NBS DNA
RKKM	0.269
RKKF	≤ 0.2
RPVR	0.204
RCVR	0.349
RKKR	0.768
TEPD	≤ 0.2
QDCL	≤ 0.2
HRVR	≤ 0.2
PRKR	0.4
PCKR	0.205
PRVR	≤ 0.2
HRYR	≤ 0.2
TRKS	0.437
TRKP	≤ 0.2
YRKR	0.377
YRVR	≤ 0.2
HRKR	0.395
TRVS	≤ 0.2
YCKR	≤ 0.2
GNLD	≤ 0.2
ICLR	≤ 0.2
DVLD	≤ 0.2
AEAG	≤ 0.2
IGGG	≤ 0.2
AHLT	≤ 0.2

Variant	one-hybrid fitness for binding NBS DNA
TRVR	0.215
TRKN	0.212
ARVR	≤ 0.2
ARKR	0.364
ARYR	≤ 0.2
TRKR	0.799
KFSD	≤ 0.2
ETGL	≤ 0.2
QTID	≤ 0.2
QTIN	≤ 0.2
QTPN	≤ 0.2
QTIR	0.499
QSPR	0.27
QPPR	≤ 0.2
QTPR	0.42
QCPR	0.37
QTPD	≤ 0.2
FWRC	≤ 0.2
SYKP	≤ 0.2
HILC	≤ 0.2
CLQI	≤ 0.2
NVRS	≤ 0.2
IVEG	≤ 0.2
QRGG	0.367
QRQG	0.366

Variant	one-hybrid fitness for binding NBS DNA
QCRG	0.451
QPGG	≤ 0.2
QRFG	0.249
QRAG	0.37
QCAG	≤ 0.2
QCQG	≤ 0.2
QSRG	0.319
QSQG	≤ 0.2
QCGG	≤ 0.2
QPRG	≤ 0.2
PYIE	≤ 0.2
ACCM	≤ 0.2
VPMR	≤ 0.2
STTV	≤ 0.2
THKV	≤ 0.2
IMSF	≤ 0.2
GCVM	≤ 0.2
QMYG	≤ 0.2
QRYG	0.312
QCNG	≤ 0.2
QTYG	≤ 0.2
QRNG	0.381
QTRG	0.496
QMDG	≤ 0.2
QRRG	0.483

Variant	one-hybrid fitness for binding NBS DNA
QTDG	≤ 0.2
QMRG	0.391
QRIG	≤ 0.2
QRDG	≤ 0.2
AHGY	≤ 0.2
VSQE	≤ 0.2
EAKN	≤ 0.2
LLTW	≤ 0.2
AKGR	≤ 0.2
QLFF	≤ 0.2
YHKT	≤ 0.2
GRAV	≤ 0.2
LTWN	≤ 0.2
RRAH	0.406
RRAD	≤ 0.2
RRFH	0.389
RSFS	0.252
RRAN	0.282
RRFS	0.666
RCFS	0.411
RRFD	≤ 0.2
RRFM	0.266
RRFN	0.23
RPFS	≤ 0.2
RRFP	≤ 0.2

Variant	one-hybrid fitness for binding NBS DNA
LARA	≤ 0.2
ELER	≤ 0.2
PWIR	≤ 0.2
MRID	≤ 0.2
CPAI	≤ 0.2
RRAK	0.254
RRAS	0.655
RRAP	≤ 0.2
RISN	≤ 0.2
RIYR	0.377
RIQH	≤ 0.2
RIHR	0.477
RILR	0.27
RIQR	0.38
RIPR	≤ 0.2
RISD	≤ 0.2
RIQD	≤ 0.2
RIHH	≤ 0.2
RISR	0.386
RIHP	≤ 0.2
PALM	≤ 0.2
HPME	≤ 0.2
PIEV	≤ 0.2
KSHW	≤ 0.2
VSAN	≤ 0.2

Variant	one-hybrid fitness for binding NBS DNA
EYDR	≤ 0.2
AMER	≤ 0.2
ITVP	≤ 0.2
GPTF	≤ 0.2
TCYM	≤ 0.2
RGSS	≤ 0.2
WTNW	≤ 0.2
HPYT	≤ 0.2
GAIA	≤ 0.2
RIGR	0.441
RIWN	≤ 0.2
RIIR	≤ 0.2
RIWR	0.367
RIRH	0.333
RIRR	0.638
RIGH	≤ 0.2
RIGD	≤ 0.2
RIWM	≤ 0.2
ISCL	≤ 0.2
YPMG	≤ 0.2
GWYC	≤ 0.2
RPAE	≤ 0.2
HFNL	≤ 0.2
RVQH	≤ 0.2
RVAR	0.396

Variant	one-hybrid fitness for binding NBS DNA
RVFR	0.34
RVQS	0.357
RVQR	0.415
RVRR	0.626
RVAH	≤ 0.2
RVWR	0.248
RVYR	0.359
TANR	≤ 0.2
ERVW	≤ 0.2
TLWC	≤ 0.2
KAYA	≤ 0.2
QKKE	0.283
QKKD	0.211
QKKI	0.337
QKKS	0.662
QKKH	0.619
QKKP	0.26
QKKN	0.42
QKVH	≤ 0.2
QKKG	0.332
QKVQ	0.268
QKHQ	≤ 0.2
QKKQ	0.384
FAHG	≤ 0.2
SLHE	≤ 0.2

Variant	one-hybrid fitness for binding NBS DNA
RHIK	≤ 0.2
GTLP	≤ 0.2
PPRN	≤ 0.2
SIAA	≤ 0.2
YQPS	≤ 0.2
KTAW	≤ 0.2
CMYT	≤ 0.2
DGST	≤ 0.2
AMAP	≤ 0.2
QKRG	0.335
QKQS	0.458
QKIS	0.278
QKYS	0.43
QKPS	≤ 0.2
QKYN	≤ 0.2
QKNP	≤ 0.2
QKQP	≤ 0.2
QKQD	≤ 0.2
QKRN	0.37
QKDS	0.332
QKNS	0.539
DCTY	≤ 0.2
IHHC	≤ 0.2
WGKE	≤ 0.2
WAWT	≤ 0.2

Variant	one-hybrid fitness for binding NBS DNA
MWRS	≤ 0.2
MATS	≤ 0.2
CSVV	≤ 0.2
GFNG	≤ 0.2
QKAN	≤ 0.2
QKAP	≤ 0.2
QKAS	0.498
QKHS	0.494
QKCN	≤ 0.2
GKLH	0.366
QKHD	≤ 0.2
QKCH	≤ 0.2
QKCS	0.419
QKHH	0.205
GKLS	≤ 0.2
GKLD	≤ 0.2
